High-throughput results deposited in PubChem by The Scripps Research Institute Molecular Screening Center.
Sampled rows, rich in hits. Any-hit rate of the full collection: about 5.7%.
DAX1 inh-1 – inhibits human nuclear receptor DAX1 | HEK293 Gal4-DAX1 luciferase reporter, luminescence | hit rate 0.99% among 340,000 | inhibition, % at 6.75 µM | P51843;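 active = inhibition above the mean over all tested compounds plus 3 SD, cut at about 4.2% in these data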;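 note: inhibition shows as a rise in luminescence from relieved DAX1 repression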
ssDAF-12 act – activates DAF-12 receptor from parasite S. stercoralis | activation, % at 6.8 µM | hit rate 1% among 370,000 | HEK293 ssDAF-12/GRIP1 lit1-tk-luc reporter, luminescence; % of 3 µM dafachronic acid response;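 active = activation above the mean over all tested compounds plus 3 SD, cut at about 0.9% in these data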
hcDAF-12 act – H. contortus DAF-12 activation, primary screen. HEK293 hcDAF-12 lit1-tk-luc reporter, luminescence; 0% DMSO, 100% Δ7-dafachronic acid. activation, % at 6.8 µM. hit rate 1.4% among 370,000;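 active = activation above the mean of all tested compounds plus 3 SD, cut at about 5.5% in these data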
AHR activator – activators of human aryl hydrocarbon receptor | P35869 | AHR-responsive luciferase reporter cells, luminescence | activation, % at 5 µM | hit rate 2.5% among 320,000; in the data active = activation above about 47%
Target sequence (P35869 whole entry, looked up): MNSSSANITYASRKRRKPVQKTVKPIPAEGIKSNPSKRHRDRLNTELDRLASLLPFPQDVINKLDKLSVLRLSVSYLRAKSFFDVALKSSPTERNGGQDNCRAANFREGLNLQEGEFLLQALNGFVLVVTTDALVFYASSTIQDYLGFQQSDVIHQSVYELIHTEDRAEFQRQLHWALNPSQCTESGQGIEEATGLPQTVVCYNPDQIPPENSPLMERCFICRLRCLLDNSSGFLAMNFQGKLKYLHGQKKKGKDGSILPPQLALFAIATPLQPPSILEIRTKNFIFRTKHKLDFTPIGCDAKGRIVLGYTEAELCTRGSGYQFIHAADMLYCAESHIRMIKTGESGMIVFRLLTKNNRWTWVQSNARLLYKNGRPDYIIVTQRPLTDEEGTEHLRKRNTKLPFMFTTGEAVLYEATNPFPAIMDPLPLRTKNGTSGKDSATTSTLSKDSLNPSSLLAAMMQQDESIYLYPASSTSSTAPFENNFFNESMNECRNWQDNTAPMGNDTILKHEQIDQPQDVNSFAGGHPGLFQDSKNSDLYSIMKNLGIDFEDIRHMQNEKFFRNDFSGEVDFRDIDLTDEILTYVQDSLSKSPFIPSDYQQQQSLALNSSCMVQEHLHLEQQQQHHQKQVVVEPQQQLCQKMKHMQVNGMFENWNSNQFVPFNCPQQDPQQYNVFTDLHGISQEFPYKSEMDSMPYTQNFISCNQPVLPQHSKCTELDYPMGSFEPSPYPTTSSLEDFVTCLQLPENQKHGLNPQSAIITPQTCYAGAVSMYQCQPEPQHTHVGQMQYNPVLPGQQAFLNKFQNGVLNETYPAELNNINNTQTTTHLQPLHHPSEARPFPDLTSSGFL
hgDAF-12 ag – agonists of H. glycines DAF-12 nuclear receptor; HEK293 GAL4-hgDAF12 UAS-luciferase reporter, agonist luminescence; normalized to butyrate control; activation, % at 6.8 µM; hit rate 1.8% among 370,000; AID 687014;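 active = activation above a cutoff set at the mean of all screened compounds plus 3 SD, cut at about 10% in these data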
DAX1 inh-2 – blocks DAX1 repression of SF-1 activated StAR promoter. HEK293T StAR-luciferase reporter, SF-1/DAX-1 repression relief. inhibition, % at 6.8 µM. hit rate 1.1% among 370,000. AID 652010;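 active = inhibition above the mean over all tested compounds plus 3 SD, cut at about 3.6% in these data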;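 note: higher inhibition means more luminescence from relief of DAX-1 repression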
Each line names hits and unclear results; the compound was inactive in the other large screens.

O=C(O/N=C1/CCCc2occc21)c1ccc(Cl)cc1Cl	DAX1 inh-1 6.8
COc1ccc(C(=O)NN)cc1	none
Cc1cc(C)nc(NC(=O)c2ccc(Cl)c([N+](=O)[O-])c2)n1	none
O=C(CSc1nnc(NC2CCCCC2)s1)N1CCOCC1	DAX1 inh-2 4.1
O=C(CSc1nc2ccccc2o1)Nc1nc2ccc(Br)cc2s1	none
CCN1CCN(c2nc(-c3ccncc3)nc3ccccc23)CC1	none (no result: DAX1 inh-1, ssDAF-12 act, hcDAF-12 act, hgDAF-12 ag, DAX1 inh-2)
Cc1nc2ccc(Br)cn2c1C(=O)N/N=C\c1ccccc1Cl	none
O=C(N/N=C/c1cccnc1)c1cc(-c2cccs2)nc2ccccc12	AHR activator 76
O=C(CP(=O)(c1ccccc1)c1ccccc1)N1CCCCC1	none
CN1CCN(C2=Cc3ccccc3Sc3cc(F)c(F)cc32)CC1	none
CS(=O)(=O)Nc1cccc(C2=NN(S(=O)(=O)c3ccc(F)cc3)C(c3cccs3)C2)c1 (configuration not stated)	none
C/C(=N\Nc1ccc(F)cc1F)c1ccc(F)cc1	AHR activator 59.7 (no result: DAX1 inh-1, ssDAF-12 act, hcDAF-12 act, hgDAF-12 ag, DAX1 inh-2)
COc1cccc(-c2ccc(SCC(=O)NCCc3ccccc3)nn2)c1	none
Cc1nccc(-c2ccc3c(c2)OCO3)n1	AHR activator 58
O=[N+]([O-])/C=C/c1cc2ccccc2[nH]1	hcDAF-12 act 5.8
Cc1cc(NC(=O)Nc2ccc3c(ccn3C)c2)sn1	hgDAF-12 ag 11
COc1ccc(NC(=O)/C=C/C(=O)O)c(OC)c1	none
O=C(O)c1ccc(N2CCCCC2)cc1	none
CSc1nc2ccc(NC(=O)CS(=O)(=O)c3ccccc3)cc2s1	hgDAF-12 ag 11 (no result: AHR activator)
Cc1ccc2nc(-c3ccc(Cl)cc3)c(Cc3ccsc3)n2c1	hgDAF-12 ag 12.8 (no result: DAX1 inh-1, AHR activator)
COc1ccc(C(=O)Nc2nccs2)cc1	DAX1 inh-1 5.7
O=C(O)c1ccc2cccc(O)c2n1	none (no result: DAX1 inh-1)
O=C(CCS(=O)(=O)Cc1ccccc1)Nc1ncc([N+](=O)[O-])s1	DAX1 inh-2 4.0
Cc1ccccc1SCC(=O)Nc1cccc(C#N)c1	none
Cn1c2ccccc2c2ncn(CCCN3CCOCC3)c(=O)c21	AHR activator 50.4
Cc1nc2ccc(C(=O)Nc3ccccc3Cl)cc2s1	hgDAF-12 ag 11 (no result: AHR activator)
O=C(NC1CCCCC1)Oc1ccccc1	DAX1 inh-1 6.9
Cc1ccc(-n2c(=O)[nH]c3c(C(N)=O)nc(C(C)C)nc32)cc1	none
c1ccc2c(c1)[nH]c1ccncc12	none
Cn1cc([N+](=O)[O-])c(C(=O)NCc2cc3cc(Cl)ccc3[nH]2)n1	AHR activator 48.5
CC1Cc2ccccc2N1S(=O)(=O)c1cnc(Cl)c(Br)c1 (configuration not stated)	none
Cc1ccc(/C=N/NC(=O)c2cccc(S(=O)(=O)Nc3ccccc3Cl)c2)s1	AHR activator 53
O=C(NCc1ccc(Cl)cc1)c1ccc(CSc2nc3ccncc3[nH]2)cc1	none
CSc1nc2c(c(=O)[nH]1)C(c1ccncc1)C(C(=O)OC(C)C)=C(C)N2 (configuration not stated)	AHR activator 51.3
c1ccc(C(Nc2cccnc2)c2ccccc2)cc1	none (no result: AHR activator)
COC(=O)c1ccc2nc(-c3ccc(F)cc3)c(CC3CCCCC3)n2c1	ssDAF-12 act 1.1 (no result: DAX1 inh-1, AHR activator)
Cc1ncoc1C(=O)Nc1ncc([N+](=O)[O-])s1	hgDAF-12 ag 12
COc1ccc(NC(=O)c2oc3ccccc3c2NC(=O)c2ccco2)cc1	AHR activator 69
CN1CCN(Cc2coc3c(Cl)cc(Cl)cc3c2=O)CC1	ssDAF-12 act 1.3
CN(C)c1ccc(/C=N/NC(=O)c2sccc2-n2cccc2)cc1	AHR activator 72, hgDAF-12 ag 11
NC(=O)N1N=C2/C(=C/c3ccccc3)CCCC2C1c1ccccc1 (configuration not stated)	AHR activator 59
C=C(C1=CCN(S(=O)(=O)C(C)(C)C)[C@H]1CCO)c1ccccc1	DAX1 inh-1 5.8 (no result: AHR activator)
O=C(NCCc1cccc(Cl)c1)c1ccc(Cl)c([N+](=O)[O-])c1	none
COc1ccc(Oc2cccc(Cl)c2CNC(=O)CC(C)(C)CC(=O)O)cc1	none
COc1ccc2sc3ccccc3c(=O)c2c1	none
O=C(N/N=C\c1ccc(Cl)cc1Cl)c1sccc1-n1cccc1	none
COc1ccccc1NC(=O)CC1Nc2ccccc2NC1=O (configuration not stated)	AHR activator 56
Cc1ccnc(SCc2nc3ccccc3s2)n1	hcDAF-12 act 5.8
O=C(CN1C(=O)COc2ccccc21)c1ccc(Cl)cc1	AHR activator 49.8
O=C(NCCc1ccccc1)C(c1cccs1)N(C(=O)c1csnn1)C1CC1 (configuration not stated)	AHR activator 58
CCN1CCN(C(=O)c2cc3cc(F)ccc3[nH]2)CC1	AHR activator 65
NS(=O)(=O)c1ccc(CNC(=O)/C=C/c2ccccc2[N+](=O)[O-])cc1	DAX1 inh-1 4.4
Cc1c(-c2ccccc2)[nH]n2c(=O)c3c(nc12)CCCC3	hgDAF-12 ag 11
CCOc1ccc(N(CC(=O)Nc2ccc(C)cc2)S(C)(=O)=O)cc1	hgDAF-12 ag 12
COc1cccc(NC(=O)CN(C)CC(=O)Nc2ccc3c(c2)OCO3)c1	none
Cn1c2[n+](c3ccc(Cl)cc3c1=O)Cc1ccccc1-2	DAX1 inh-1 5.7
CCc1cccc(N=c2c([N+](=O)[O-])nn(-c3ccc(Cl)cc3)n2O)c1	none
Clc1ccc2nc(-c3ccccn3)c(Nc3ccc4c(c3)OCO4)n2c1	hgDAF-12 ag 13
Cc1nc(N)sc1-c1csc(Nc2ccc(Cl)cn2)n1	AHR activator 76
COc1ccc(C2CC(c3ccc(F)cc3)n3nc(NC(=O)c4ccco4)nc3N2)cc1 (configuration not stated)	DAX1 inh-1 4.8
O=C(NNc1nc2c(F)cccc2s1)c1cc(=O)c2ccccc2o1	hcDAF-12 act 6.2, AHR activator 80
O=C(NCc1cccnc1)c1cc(-c2cccs2)on1	hgDAF-12 ag 11.5
Cc1ccc(NC(=O)c2cccc(N3C(=O)C4C5C=CC(C5)C4C3=O)c2)cc1C (configuration not stated)	none (no result: AHR activator)
c1ccc2c(c1)[nH]c1ccccc12	none
CCCc1cc(C(=O)NC2CCCCC2)no1	hgDAF-12 ag 12.8
COc1ccccc1/C=C/CN1CCN(Cc2ccc(C)o2)C(CCO)C1 (configuration not stated)	none
Cn1c(=O)cc(SCC(=O)N2CCN(c3ccccn3)CC2)c2ccccc21	AHR activator 63.7
